According to PubChem BioAssay AID623994 (NMMLSC, 2012):
Entries with a potency or affinity are not part of this list.

The molecules below were run against Multidrug resistance protein CDR2 (Candida albicans (strain SC5314 / ATCC MYA-2876)) (UniProt P78595) (assay: CaCDR2 efflux pump inhibitors in yeast, dose response, S. cerevisiae AD1-8u, singleplex, Cherry Pick2 set (AID 623994)). Settings: S. cerevisiae AD1-8u expressing CaCDR2, Nile Red efflux; series mostly up to 100 µM; Nile Red retention, efflux inhibition: at the top concentration.
Sequence of Multidrug resistance protein CDR2 (Candida albicans (strain SC5314 / ATCC MYA-2876)) (P78595 whole entry, looked up): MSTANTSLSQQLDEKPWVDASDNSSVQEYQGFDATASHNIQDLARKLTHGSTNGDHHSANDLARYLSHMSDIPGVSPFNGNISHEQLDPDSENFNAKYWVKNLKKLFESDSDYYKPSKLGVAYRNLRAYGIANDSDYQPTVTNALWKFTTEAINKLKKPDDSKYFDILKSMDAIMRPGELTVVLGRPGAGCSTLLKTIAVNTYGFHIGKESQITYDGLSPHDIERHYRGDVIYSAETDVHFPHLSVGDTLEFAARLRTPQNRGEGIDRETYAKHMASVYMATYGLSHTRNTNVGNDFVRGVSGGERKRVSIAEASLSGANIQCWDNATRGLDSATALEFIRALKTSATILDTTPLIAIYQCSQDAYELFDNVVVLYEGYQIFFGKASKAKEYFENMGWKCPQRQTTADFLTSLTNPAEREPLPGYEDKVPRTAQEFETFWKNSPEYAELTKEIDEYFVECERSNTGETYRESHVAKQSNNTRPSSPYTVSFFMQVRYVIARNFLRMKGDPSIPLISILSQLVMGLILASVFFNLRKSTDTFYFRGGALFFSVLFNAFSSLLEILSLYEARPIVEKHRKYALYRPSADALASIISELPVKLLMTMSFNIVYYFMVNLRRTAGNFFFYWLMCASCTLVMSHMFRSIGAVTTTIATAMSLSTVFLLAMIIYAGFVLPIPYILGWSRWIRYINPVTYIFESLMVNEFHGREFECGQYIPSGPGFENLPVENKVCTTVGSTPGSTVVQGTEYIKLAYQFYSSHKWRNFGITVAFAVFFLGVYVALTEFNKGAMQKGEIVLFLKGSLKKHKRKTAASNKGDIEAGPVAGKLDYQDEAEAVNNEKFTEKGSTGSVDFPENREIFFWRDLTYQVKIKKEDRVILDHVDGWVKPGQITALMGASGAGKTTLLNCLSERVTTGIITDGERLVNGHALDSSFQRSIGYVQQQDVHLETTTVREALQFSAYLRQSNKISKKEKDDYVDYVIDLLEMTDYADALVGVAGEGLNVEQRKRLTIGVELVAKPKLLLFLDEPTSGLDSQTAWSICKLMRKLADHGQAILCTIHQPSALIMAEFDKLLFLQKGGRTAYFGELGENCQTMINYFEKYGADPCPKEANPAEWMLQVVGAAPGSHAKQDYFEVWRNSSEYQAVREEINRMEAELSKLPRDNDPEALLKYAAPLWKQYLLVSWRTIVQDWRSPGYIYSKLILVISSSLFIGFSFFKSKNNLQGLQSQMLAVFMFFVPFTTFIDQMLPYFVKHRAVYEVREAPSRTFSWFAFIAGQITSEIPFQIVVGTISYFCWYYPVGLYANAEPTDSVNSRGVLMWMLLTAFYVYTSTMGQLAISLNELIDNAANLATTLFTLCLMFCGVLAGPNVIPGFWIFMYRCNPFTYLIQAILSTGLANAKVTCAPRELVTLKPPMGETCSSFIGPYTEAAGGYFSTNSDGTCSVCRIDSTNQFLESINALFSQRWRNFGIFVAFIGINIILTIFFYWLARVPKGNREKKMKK

Nile Red retention, efflux inhibition, inactive:
COc1cccc(N2CCN(C(=O)C3CCCN(c4ncnc5c4nc4n5CCCCC4)C3)CC2)c1 (stereo not given) -0.8%, O=C(C[n+]1cc(-c2ccc(F)cc2)n2c1CCC2)N1c2ccccc2Sc2ccccc21 -4.27%, C[C@@]12C(=O)Nc3ccc(Cl)cc3C(=O)N1[C@H]1c3cc(Cl)ccc3OC[C@@H]1[C@@H]2c1ccccc1 -9.04%, Cc1ccc(CNC(=O)C2CCC(CNc3nc(=S)[nH]c4ccccc34)CC2)cc1 (stereo not given) 6.63%, CCCCN1Cc2cc(C(=O)c3cc(OC)ccc3O)cnc2NC1=O 12.2%, COc1ccc(CNC(=O)C(C#N)c2nc3ccccc3nc2N2CCCC2)cc1 (stereo not given) -1.94%, O=C(C[n+]1cc(-c2ccc(Cl)cc2)n2c1CCC2)N1c2ccccc2Sc2ccccc21 9.2%, O=C(/C=C/c1cccs1)N1CCC2(CC1)Oc1ccc(F)cc1C(=O)C21CC(c2ccccc2)=NO1 (stereo not given) 0.2%, COc1ccc(C(=O)OCCc2ccc(O)cc2)cc1 -3.92%, NS(=O)(=O)c1ccc(N2N=C(c3ccccc3)CC2c2ccc(Br)cc2)cc1 (stereo not given) -8.16%, CCO[C@@H]1OC(C(=O)Nc2ccccc2)=C[C@H](c2ccc(Br)cc2)[C@H]1CCCO -0.14%, Cc1cc(C(=O)NC2CC(C)(C)Cc3c2cnn3-c2ccc(F)cc2)no1 (stereo not given) -1.63%, Cc1ccc(N2CCN(C(=O)C3CCCN(c4ncnc5c4nc4n5CCCCC4)C3)CC2)c(C)c1 (stereo not given) -0.59%, COc1ccc([C@H]2CC(=O)C=C(c3ccnc4ccc(Cl)cc34)C2)cc1 0.18%, O=C(Nc1ccccc1)C1=C[C@@H](c2ccc(C(F)(F)F)cc2)C[C@@H](OCCCCO)O1 1.83%
